Results reported in PubChem BioAssay AID720697 (Broad Institute, 2013).
Potency and affinity values are given separately. Results filed as inconclusive are left out. Where a call stands in place of a potency, no number is given. Active and inactive are the calls of the source.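 The calls were made as follows: active = signal loss with fitted half-maximal concentration at or below twice the top valid tested dose in every test run; inconclusive = runs disagree, flat 30 to 70% signal loss, or poor fit; inactive = all runs flat, opposite direction, or potency beyond limit.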

Assay: HEK293T cytotoxicity, dose response, cytotoxicity control for miR-122 modulator project, cell-based, inhibitor set, cherry-pick, set 2 (AID 720697)
Conditions: HEK293T viability, CellTiter-Glo luminescence, 48 h; series mostly up to 26 µM

SMILES | outcome
O=C(COc1ccccc1F)N1CCc2ccccc2C1 | inactive
CN1C(=O)c2cc(NS(=O)(=O)c3ccc(Cl)cc3)ccc2OC[C@H]2O[C@H](CC(=O)N3CCc4ccccc4C3)CC[C@@H]21 | inactive
Nc1ccc(Oc2ccc(Br)cc2)cc1 | inactive
C[C@@H]1CN([C@@H](C)CO)S(=O)(=O)c2ccc(C3=CCCC3)cc2O[C@@H]1CN(C)C(=O)c1ccc(F)cc1 | inactive
CCNC(=O)Nc1ccc2c(c1)C(=O)N(C)[C@H]1CC[C@H](CC(=O)NCc3ccccc3F)O[C@H]1CO2 | inactive
CN1C(=O)c2cc(NC(=O)c3ccc4c(c3)OCO4)ccc2OC[C@@H]2O[C@@H](CC(=O)O)CC[C@@H]21 | inactive
COc1ccc(C(=O)N2C[C@H]3[C@@H](c4ccccc42)[C@@H](CO)N3C(=O)Cc2ccccn2)cc1 | inactive
COc1cccc(COc2cc3ccccc3nc2C)c1 | inactive
COCCN(C[C@H]1[C@H](c2ccccc2)[C@@H](CO)N1C(=O)C1CCC1)C(C)=O | inactive
CO[C@@H]1CN(C)C(=O)c2ccc(NS(C)(=O)=O)cc2OC[C@H](C)N(C(=O)CN(C)C)C[C@@H]1C | inactive
CC(C)N(C[C@H]1[C@H](c2ccccc2)[C@@H](CO)N1S(C)(=O)=O)C(=O)CN(C)C | inactive
N=c1c2c(-c3ccccc3)c(-c3ccccc3)n(Cc3ccccc3)c2ncn1CCO | inactive
COc1ccc(C(C#N)Nc2ccc(C)cc2)cc1 (centres undefined) | inactive
Cc1cc(C(F)F)n2ncc(C(=O)NCCc3ccccc3Cl)c2n1 | inactive
CCN(CC)CCNc1nc(-c2ccccc2)nnc1C(F)(F)F | inactive
COc1ccc(C#Cc2ccc3c(c2)O[C@H](CN(C)C(=O)CN2CCOCC2)[C@H](C)CN([C@@H](C)CO)S3(=O)=O)cc1 | inactive
O=C(Nc1ccccc1F)N1C[C@H]2[C@@H](c3ccccc31)[C@@H](CO)N2C(=O)C1CC1 | inactive
Cc1ccc(-c2nnn(CC(=O)N(CC(=O)NCC3CCCO3)c3ccccc3)n2)o1 (centres undefined) | inactive
CN1C(=O)c2cc(NS(=O)(=O)c3cccc(F)c3)ccc2OC[C@H]2O[C@@H](CC(=O)NCCN3CCCCC3)CC[C@H]21 | inactive
CC(C)NC(=O)Nc1ccc2c(c1)C(=O)N(C)[C@@H]1CC[C@@H](CC(=O)NCC(F)(F)F)O[C@@H]1CO2 | inactive

SMILES | outcome
CCC(=O)N(C)C[C@@H]1[C@@H](c2ccccc2)[C@H](CO)N1Cc1cccnc1 | inactive
COc1ccc(NC(=O)N(C)C[C@@H]2Oc3cc(C#CCC(C)C)ccc3S(=O)(=O)N([C@@H](C)CO)C[C@@H]2C)cc1 | inactive
C[C@@H]1CN([C@H](C)CO)C(=O)c2cc(-c3cncnc3)cnc2O[C@H]1CN(C)Cc1ccc(Oc2ccccc2)cc1 | inactive
CO[C@@H]1CN(C)C(=O)c2ccc(NC(=O)Nc3ccc(C(F)(F)F)cc3)cc2OC[C@H](C)NC[C@H]1C | inactive
COc1ccc(N2CCN(C(=O)CSc3nnc(CNc4ccccc4)o3)CC2)cc1 | inactive
C[C@H](CO)N1C[C@H](C)[C@H](CN(C)CC2CCCCC2)OCCCC[C@H](C)Oc2ccc(NC(=O)Nc3cccc4ccccc34)cc2C1=O | inactive
CN1C(=O)c2cc(NC(=O)c3cccs3)ccc2OC[C@H]2O[C@@H](CC(=O)NCCN3CCCCC3)CC[C@H]21 | inactive
O=C(c1cccnc1)N1C[C@H]2[C@@H](c3ccccc31)[C@H](CO)N2C(=O)C1CCCC1 | inactive
CNC(=O)C[C@@H]1CC[C@H]2[C@@H](COc3ccc(NC(=O)c4ccc(C(F)(F)F)cc4)cc3C(=O)N2C)O1 | inactive
Cc1cccc(NC(=O)Nc2ccc3c(c2)C(=O)N(C)[C@@H]2CC[C@@H](CC(=O)NCc4ccccc4Cl)O[C@H]2CO3)c1 | inactive
CCOc1cc(C(=O)NC(C)COC)cc(OCC)c1OCC (centres undefined) | inactive
O=CN1CCN(C(=O)c2ccccc2F)CC1 | inactive
C[C@@H]1CN([C@@H](C)CO)C(=O)c2cc(NC(=O)Nc3cccc4ccccc34)ccc2O[C@@H](C)CCCCO[C@H]1CN(C)CC1CCCCC1 | inactive
CN1C(=O)c2cc(NC(=O)C3CCOCC3)ccc2OC[C@H]2O[C@H](CC(=O)NCc3ccc4c(c3)OCO4)CC[C@@H]21 | inactive
CNC(=O)C[C@@H]1CC[C@H]2[C@@H](COc3ccc(NC(=O)c4cccc(OC)c4)cc3C(=O)N2C)O1 | inactive
CCCC(=O)Nc1ccc2c(c1)C(=O)N(C)[C@H]1CC[C@H](CC(=O)NCCN3CCCCC3)O[C@@H]1CO2 | inactive
COc1cccc(-c2nn(-c3ccccc3)cc2CO)c1 | inactive
COCC(=O)Nc1ccc2c(c1)C(=O)N(C)[C@@H]1CC[C@@H](CC(=O)NCc3ccc(OC)cc3)O[C@H]1CO2 | inactive
CN1C(=O)c2cc(NC(=O)Cc3ccccc3)ccc2OC[C@H]2O[C@@H](CC(=O)NCc3ccc(Cl)cc3)CC[C@@H]21 | inactive
